# Key:
# Test in all cases: PBM binding z-score (relative to random genomic background probes); higher = stronger binding; sequences stand for … in GC…GCGATTGACAGCGTAGAATGAAGG
# [1] = test system: PPARg:RXRa DBDmut IVT, anti-RXR (DBD mutation: RXRa K156A/R161A, NR concentration 270 nM, RXRa partner concentration 90 nM)
# Method in brief: (§1)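 Binding z-scores take random background probes as their reference. They come from custom Agilent 4×180K protein-binding microarrays incubated 1 h with ligand-free nuclear receptor dimers, with antibodies against each partner (one per run) detecting binding. Scanned fluorescence was regression-normalized.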
# [2] = test system: PPARg:RXRa IVT, anti-PPARg (NR concentration 270 nM, RXRa partner concentration 90 nM)
# Method in brief: as §1
# [3] = test system: PPARg DBDmut:RXRa IVT, anti-PPARg (DBD mutation: PPARg1 K132A/R137A, NR concentration 270 nM, RXRa partner concentration 90 nM)
# Method in brief: as §1
# [4] = test system: PPARg DBDmut IVT, anti-PPARg (DBD mutation: PPARg1 K132A/R137A, NR concentration 270 nM)
# Method in brief: as §1
# [5] = test system: PPARg homodimer (NR concentration 180 nM)
# Method in brief: as §1
# [6] = test system: PXR:RXRa (NR concentration 270 nM, RXRa partner concentration 90 nM)
# Method in brief: as §1
# [7] = test system: PXR homodimer (NR concentration 270 nM)
# Method in brief: as §1
# [8] = test system: RARa:RXR (NR concentration 270 nM, RXRa partner concentration 90 nM)
# Method in brief: as §1
# [9] = test system: RARa homodimer (NR concentration 270 nM)
# Method in brief: as §1
# [10] = test system: RARb:RXRa (NR concentration 270 nM, RXRa partner concentration 90 nM)
# Method in brief: as §1
Sequence,PBM binding z-score [1],PBM binding z-score [2],PBM binding z-score [3],PBM binding z-score [4],PBM binding z-score [5],PBM binding z-score [6],PBM binding z-score [7],PBM binding z-score [8],PBM binding z-score [9],PBM binding z-score [10]
TCTGCTAGGCCAACGATGGTCAGCTAATCTGCTA,1.09,0.619,-0.0832,-1.02,-1.45,-0.538,-1.31,-0.793,-1.04,0.786
CAAACTAGATCAAAGGTCAAAGTCGAGCCAACCA,4.3,6.8,1.17,1.55,4.96,5.7,1.84,6.94,2.11,4.83
TTTATTAGTTGATTAGGGCAACCGAAACAGCGGA,1.46,2.1,1.84,1.94,1.68,0.473,0.839,0.832,2.38,1.24
TCTCGGGGGACACGAAGGTCAGAGCTTTCCAGAG,2.39,3.51,2.53,5.36,2.05,3.27,1.24,3.29,0.556,3.73
TCATATAGGTAAATGCTAGGGGAAAGTCCGATCT,4.25,2.11,1.09,1.29,0.609,0.434,0.33,0.628,1.4,0.327
ATCTCTAGGTAAAAGTTGAGTGAATCCCGAGGAT,2.05,2.5,1.01,1.53,0.688,0.0685,0.147,0.3,0.494,0.471
ATCGAAAGGTCGTGCGGTGAGTATACAGAAAGGC,0.148,1.68,0.719,0.4,3.06,3.2,0.322,3.75,0.484,3.7
TTACCAAGGTGAAGGTCGTTTATCCCTCTGTAGA,2.02,3.38,0.35,0.225,0.696,1.7,0.623,1.65,-0.48,2.2
CCTTACGGGTGACGAGGTTATAGCACGACGAGCG,1.91,2.65,0.21,-0.275,1.21,0.931,-0.0569,1.52,0.128,1.1
CTCGAAAGGTCGGTTGAGTTGAGTATACGGATAA,0.55,0.513,0.723,0.673,1.04,3.89,0.374,1.81,0.0679,2.71
TCTAGCAGGCCAGAGGGTCACTCAGGAGGTACGG,1.15,0.889,-0.476,-0.637,0.195,1.35,-0.32,2.12,-0.425,2.28
GCGACTGGGGCATCAGCAGGTTACCCTAACTTAA,3.51,2.87,-0.922,-0.0321,0.248,0.197,-0.267,0.596,-0.765,0.794
GGAACGAGGGCATTCGAGTTGTTAGCATGGCGAT,3.22,1.99,-0.193,-0.86,-0.473,1.99,0.576,0.173,-0.666,1.81
ATATGTAGGTTAGCTGGGGTCATTTAGACTAGGC,6.26,6.32,1.68,2.06,2.64,6.23,3.22,5.08,0.828,2.89
CTCGAAGGGTCGGTTGAGGTGAGTATACGGATAA,-0.575,0.478,-0.346,0.307,0.548,1.86,0.399,1.32,-0.148,1.88
ACTATTAGTTGACTTAGGGGAACCGATACGACGC,1.27,0.41,1.51,1.41,0.783,0.271,0.621,0.648,1.36,0.217
TCTAGTTGGTCTCGGAGGTCACACACGACGGGTA,1.7,2.32,1.38,1.29,2.19,4.11,0.901,4.22,0.998,3.35
TAGCCTAGGTCACTCAGGGGCCAGTATAGAAAGC,1.65,3.3,0.795,0.141,1.5,1.73,-0.391,3.07,-0.348,3.99
ATACCAAGATGATCGTGAGGTCGTTGATACTAAC,0.165,0.114,0.181,0.947,0.378,1.67,1.32,1.35,0.361,0.547

Sequence,PBM binding z-score [1],PBM binding z-score [2],PBM binding z-score [3],PBM binding z-score [4],PBM binding z-score [5],PBM binding z-score [6],PBM binding z-score [7],PBM binding z-score [8],PBM binding z-score [9],PBM binding z-score [10]
CCTATTAGTAGACCATAAGGGCAACCGAAGCTCG,1.88,1.11,0.0545,0.0708,1.4,0.71,0.501,0.768,1.33,1.25
GATTGTAGATCAAGGTTAAGAAAGACTAAGCTAA,1.55,1.67,-0.436,-0.166,-0.088,0.443,-0.271,0.732,-0.134,0.406
TAGCCTAGGTGATGCGGGCCAGTATAGTGTCGGC,-0.174,0.433,-0.831,-0.995,-1,-0.852,-0.76,-0.959,-0.718,-0.225
GCGGCTAGGTCAGGTTGGTCAGCTAACGGGTACG,1.28,1.36,-1.08,-0.633,0.749,0.325,-0.293,0.825,-0.0979,3.26
TCATATAGGTAATACAGGTCAAAGTCGGCATCTA,4.69,4.55,2.09,2.09,2.8,3.34,1.5,3.94,2.09,2.49
TGATATAGGTAAAAGGTGAAAGTCGGTGTGGTAA,5.38,5.55,1.59,1.77,1.8,1.68,0.555,2.78,1.18,2.05
CAAACTAGGTCAAGGTGAAAGTCGGTTTGTGCCA,8.58,8.62,2.55,1.53,1.47,1.65,0.138,2.19,0.4,4.2
GCTATTAGTTTAAAGGGCAACCGAATGATTCTCG,1.27,1.31,0.587,0.575,1.43,1.09,0.349,1.28,0.262,2.09
CCTAGTTGGTCAAGGTCACAGACGCTATAGGTAC,2.26,3.92,0.729,0.0985,3.27,4.21,2.19,4.66,2.61,4.28
ATATGTAGGTTACATCCGGATCATTCAGGCTATG,7.7,7.49,3.14,2.67,1,0.73,0.559,1.04,0.899,1.05
TAGCCTAGGTCATGCGGGCCAGTGTAGTGTCGGC,1.76,2.75,-0.395,-0.723,0.153,1.23,-0.733,1.69,-1.29,3.72
ATAACGAGGGCAATGAGTTGATAGCACGGGTGGC,3.37,2.77,1.02,0.667,0.411,2,5.03,0.222,-0.438,2.02
GCATATAGGTAATAAAAGGTGAAAGTCCGATTGT,3.99,3.33,0.83,0.676,1.38,0.771,0.163,2.04,0.974,1.12
TCTCTTAGTTGAAGGGCAACCGACGAGTCCGTTT,2.62,0.645,0.259,0.537,0.739,0.86,0.261,0.472,0.622,1.63
ATCTCTAGGTAAAGATAGTTCAGCGAATGCAAAT,2.37,1.47,0.72,1.31,0.488,0.995,0.643,0.739,1.34,0.964
GCATATAGGTAATCCAAGGTGAAAGTCCGATTGT,4.62,3.17,0.831,0.665,1.03,0.638,0.241,1.53,0.647,0.51
CGTCCAAGGTCAATGCTAGGTCAGGGAAAGCATT,2.8,4.06,-0.00201,-0.912,3.8,4.55,0.675,5.55,0.824,5.31
TGAATGAGGTTAAAGATCAGGGTACGTGGCGTCG,2.05,3.93,1.21,0.291,1.09,2.14,-0.073,3.31,-0.532,2.21
CATACAGGGTCAGCTAGGCCAGAGGAGGGACGGC,0.736,2.07,1.18,1.1,1.66,2.15,-0.08,3.04,0.169,4.16
